Data from PubChem BioAssay (Tox21).
A number with no mark means an inactive call. Inconclusive results are not listed. Entries that show only a call come without a potency. Active and inactive are the calls of the source. Unless noted, calls come from the whole dose curve.

What was measured:
[1] = Nuclear factor erythroid 2-related factor 2/antioxidant responsive element (Nrf2/ARE) small molecule agonists: qHTS cell viability counter screen in human keratinocytes (AID 1919968; active = well fitted curve in the direction sought with a large enough effect in the repeat runs; an effect the other way counts as inactive or inconclusive; note: nearly all actives have a fitted effect of over 55% in size)
Outline: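 Seed 1,500 KeratinoSens cells per well, then incubate 5 h at 37 C/5% CO2. Add compounds in DMSO and incubate 23 h. Add CellTiter-Fluor, wait 1 h and read fluorescence.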

[2] = molecular target: Gonadotropin-releasing hormone receptor (Homo sapiens) (UniProt P30968); assay: Human gonadotropin-releasing hormone receptor (GnRHR) small molecule agonists, calcium flux assay in GnRHR-HEK293 cells (AID 1920063); note: nearly all actives have a fitted effect of over 35% in size
Outline: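 Cells: HEK293 stably expressing human GnRHR. Steps: overnight (18 h) culture, 1 h calcium dye loading at 37 C, compound addition, kinetic fluorescence read at 480/540 nm. Each compound tested at 15 concentrations in triplicate.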

[3] = molecular target: KiSS-1 receptor (Homo sapiens) (UniProt Q969F8); assay: Human kisspeptin (KISS1R) small molecule agonists, calcium flux assay in KISS1R-HEK293 cells (AID 1920064; active = well fitted curve in the direction sought with a large enough effect in the repeat runs; an effect the other way counts as inactive or inconclusive)
Outline: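 Cells plated and incubated 18 h; dye added, 1 h at 37 C; compounds in DMSO pinned in; signal read at 480/540 nm every second for 3 min. Each compound tested at 15 concentrations in triplicate.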

[4] = G protein-coupled receptor (GPCR) small molecule agonists, calcium flux assay: HEK293 wild type cell line counter screen (AID 1920065)
Outline: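 Counter-screen of the Tox21 10K library for non-specific calcium release: dye-loaded cells received compounds in DMSO and were monitored by kinetic fluorescence (480/540 nm, 3 min). Fifteen concentrations, run in triplicate.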

[5] = p53 small molecule agonists, cell-based qHTS assay with human liver microsomes (AID 1963577);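 note: p53 response element beta-lactamase reporter cells with liver microsomes plus NADPH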
Outline: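 HLM-supplemented p53RE-bla reporter assay: 16 h compound exposure at 37 C, microsomes and NADPH each 0.5 mg/mL final, read by fluorescence intensity.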

[6] = p53 small molecule agonists, cell-based qHTS assay with rat liver microsomes (AID 1963578)
Outline: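 Quantitative HTS of the Tox21 10K library: p53RE-bla cells, rat liver microsomes plus NADPH at 0.5 mg/mL final each, 16 h at 37 C, beta-lactamase fluorescence detection.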

[7] = p53 small molecule agonists, cell-based qHTS assay with human liver microsomes: qHTS cell viability counter screen (AID 1963579); note: nearly all actives have a fitted effect of over 45% in size
Outline: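 Viability of p53RE-bla cells is measured as CellTiter-Glo luminescence following a 16 h, 37 C incubation with compound, liver microsomes from human donors and NADPH.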

[8] = p53 small molecule agonists, cell-based qHTS assay with rat liver microsomes: qHTS cell viability counter screen (AID 1963580); note: nearly all actives have a fitted effect of over 45% in size
Outline: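 p53RE-bla HCT-116 cells were exposed 16 h at 37 C to compounds with rat liver microsomes (0.5 mg/mL) and NADPH (0.5 mg/mL). Viability was measured in the same wells as ATP content by CellTiter-Glo luminescence.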

[9] = p53 small molecule agonists, cell-based qHTS assay: qHTS cell viability counter screen (AID 1963581); note: nearly all actives have a fitted effect of over 45% in size
Outline: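 Cells: HCT-116 with p53 response element-driven beta-lactamase. Treatment: 16 h, 37 C, compounds in DMSO. Read: CellTiter-Glo luminescence after 30 min RT.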

[10] = p53 small molecule agonists, cell-based qHTS assay (AID 1963582; active = well fitted activation curve with a large enough effect in the signal ratio in the repeat runs, not every such curve was filed as active; the % refers to the signal ratio; note: potency is the fitted concentration of half-maximal effect)
Outline: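 Quantitative HTS in p53RE-bla cells: after a 5 h settling period, compounds delivered in DMSO were left on cells for 16 h at 37 C, and reporter induction was measured as fluorescence following 2 h substrate loading.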

[11] = molecular target: 5-hydroxytryptamine receptor 2A (Homo sapiens) (UniProt P28223); assay: 5-hydroxytryptamine receptor 2A (HTR2A) small molecule agonists, cell-based qHTS assay (AID 1963587); note: nearly all actives have a fitted effect of over 30% in size; note: potency is the fitted concentration of half-maximal effect
Outline: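 CHO cells stably expressing human HTR2A, plated 18 h, loaded with calcium dye 1 h at 37 C. Agonist mode: compounds added and intracellular calcium fluorescence recorded kinetically for 2 min at 1 sec intervals.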

[12] = molecular target: Muscarinic acetylcholine receptor M1 (Homo sapiens) (UniProt P11229); assay: Cholinergic receptor muscarinic 1 (CHRM1) small molecule antagonists, cell-based qHTS assay (AID 1963588); note: nearly all actives have a fitted effect of over 40% in size
Outline: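 CHRM1-CHO calcium-flux assay, antagonist mode. Cells were seeded 18 h, dye-loaded 1 h at 37 C and given compound for 5 min at RT, then acetylcholine was added at 50nM. FDSS fluorescence was read 3 min; 15 concentrations, three runs.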

[13] = molecular target: Muscarinic acetylcholine receptor M1 (Homo sapiens) (UniProt P11229); assay: Cholinergic receptor muscarinic 1 (CHRM1) small molecule agonists, cell-based qHTS assay (AID 1963589); note: nearly all actives have a fitted effect of over 35% in size
Outline: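 Agonist-mode qHTS in CHO cells stably carrying human muscarinic M1. Intracellular calcium is tracked by fluorescence every second after compound transfer; each compound runs at 15 concentrations in three independent runs.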

[14] = cAMP Responsive Elements (CRE) small molecule antagonists, cell-based qHTS assay (AID 1963591; active = well fitted inhibition curve with a large enough effect in the signal ratio in the repeat runs, not every such curve was filed as active; the % refers to the signal ratio)
Outline: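 Antagonist mode: test compounds are co-incubated with the adenylyl cyclase activator NKH477 (0.25 uM final) on CRE-bla HEK293T cells for 3 h at 37 °C, followed by LiveBLAzer substrate loading.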

[15] = molecular target: Beta-2 adrenergic receptor (Homo sapiens) (UniProt P07550); assay: Adrenergic beta2 receptor (ADRB2) small molecule antagonists, cell-based qHTS assay (AID 1963592); note: series mostly up to about 92 µM; nearly all actives have a fitted effect of over 50% in size
Outline: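 Cells (CHO, stable ADRB2 overexpression) incubated 18-20hr at 37C; compounds added from DMSO; agonist mix (1nM isoproterenol, 100uM IBMX, 25uM Ro-20-1724) added; 0.5hr RT; d2-cAMP and anti-cAMP-cryptate added; 1hr RT; 665/615 nm read.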

[16] = molecular target: Beta-2 adrenergic receptor (Homo sapiens) (UniProt P07550); assay: Adrenergic beta2 receptor (ADRB2) small molecule agonists, cell-based qHTS assay (AID 1963593);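 note: CHO cells stably overexpressing human ADRB2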
Outline: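 CHO cells stably over-expressing ADRB2 were plated overnight at 37C, then dosed with compounds plus a stimulation mix containing 100uM IBMX and 25uM Ro-20-1724 for 0.5hr at room temperature. cAMP was measured by HTRF competition, 1hr.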

[17] = molecular target: D(2) dopamine receptor (Homo sapiens) (UniProt P14416); assay: Dopamine D2 receptor (DRD2) small molecule antagonists, cell-based qHTS assay (AID 1963595; active = well fitted inhibition curve with a large enough effect in the signal ratio in the repeat runs, with a control signal flat; the % refers to the signal ratio)
Outline: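 DRD2-HEK293; 0.1 mM Ro20-1724; cpd 10 min RT; NKH477 200 nM + quinpirole 12 nM, 30 min RT; HTRF cAMP (cAMP-d2/anti-cAMP cryptate), 665/620 nm ratio after 1 h.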

[18] = molecular target: 5-hydroxytryptamine receptor 2A (Homo sapiens) (UniProt P28223); assay: 5-hydroxytryptamine receptor 2A (HTR2A) small molecule antagonists, cell-based qHTS assay (AID 1963586); note: nearly all actives have a fitted effect of over 45% in size
Outline: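 Antagonist-mode intracellular calcium assay: DOI (4 nM) added after 5 min compound pre-incubation at room temperature to dye-loaded HTR2A-CHO cells. Fluorescence followed for 3 min, sampled every second.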

[19] = cAMP Responsive Elements (CRE) small molecule agonists, cell-based qHTS assay (AID 1963590)
Outline: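 Agonist mode qHTS in CRE-bla HEK 293T cells: compounds dosed from DMSO for 3 h at 37 C/5% CO2, followed by LiveBLAzer B/G FRET substrate for 2 h at room temperature.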

[20] = molecular target: D(2) dopamine receptor (Homo sapiens) (UniProt P14416); assay: Dopamine D2 receptor (DRD2) small molecule agonists, cell-based qHTS assay (AID 1963594); note: nearly all actives have a fitted effect of over 35% in size
Outline: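 HEK293 cells stably expressing human DRD2, pre-treated with PDE inhibitor Ro20-1724 (0.1 mM final) and compound 10 min at room temperature, then stimulated with NKH477 (200nM […]) for 30 min. cAMP read by HTRF (665/620 nm).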

Sequence of Muscarinic acetylcholine receptor M1 (Homo sapiens) (P11229 whole entry, looked up): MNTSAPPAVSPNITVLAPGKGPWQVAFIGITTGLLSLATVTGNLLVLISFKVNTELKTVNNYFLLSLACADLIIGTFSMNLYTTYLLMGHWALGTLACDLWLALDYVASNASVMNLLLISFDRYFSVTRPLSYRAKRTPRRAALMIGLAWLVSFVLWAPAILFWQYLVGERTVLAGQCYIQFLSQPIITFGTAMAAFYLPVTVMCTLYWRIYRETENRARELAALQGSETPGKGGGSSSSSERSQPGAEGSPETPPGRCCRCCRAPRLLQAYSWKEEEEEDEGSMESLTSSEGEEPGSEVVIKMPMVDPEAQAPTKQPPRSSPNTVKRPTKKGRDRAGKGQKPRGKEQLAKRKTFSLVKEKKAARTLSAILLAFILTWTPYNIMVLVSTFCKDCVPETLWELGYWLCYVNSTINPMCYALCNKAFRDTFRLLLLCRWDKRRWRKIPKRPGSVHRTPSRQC
Sequence of Beta-2 adrenergic receptor (Homo sapiens) (P07550 whole entry, looked up): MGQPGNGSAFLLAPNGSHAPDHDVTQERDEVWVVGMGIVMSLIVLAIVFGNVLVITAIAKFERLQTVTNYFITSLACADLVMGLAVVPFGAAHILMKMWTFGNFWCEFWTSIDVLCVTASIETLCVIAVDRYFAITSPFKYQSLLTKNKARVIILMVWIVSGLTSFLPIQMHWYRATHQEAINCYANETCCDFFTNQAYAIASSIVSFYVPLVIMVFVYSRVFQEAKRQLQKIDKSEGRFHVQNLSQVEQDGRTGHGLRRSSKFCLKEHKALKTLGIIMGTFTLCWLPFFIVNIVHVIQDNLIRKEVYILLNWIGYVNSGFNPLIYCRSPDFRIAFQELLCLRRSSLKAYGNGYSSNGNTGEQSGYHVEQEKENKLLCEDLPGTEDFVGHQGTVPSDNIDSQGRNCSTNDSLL
Sequence of Gonadotropin-releasing hormone receptor (Homo sapiens) (P30968 whole entry, looked up): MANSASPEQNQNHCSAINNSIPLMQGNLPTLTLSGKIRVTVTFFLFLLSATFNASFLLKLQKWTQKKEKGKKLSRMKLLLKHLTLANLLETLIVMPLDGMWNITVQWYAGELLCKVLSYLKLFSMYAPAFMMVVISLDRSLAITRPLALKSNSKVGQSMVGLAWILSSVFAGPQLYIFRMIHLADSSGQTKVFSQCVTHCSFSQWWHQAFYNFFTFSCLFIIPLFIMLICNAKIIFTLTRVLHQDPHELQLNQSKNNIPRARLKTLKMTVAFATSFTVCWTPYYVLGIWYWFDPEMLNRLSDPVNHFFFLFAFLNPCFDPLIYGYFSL
Sequence of D(2) dopamine receptor (Homo sapiens) (P14416 whole entry, looked up): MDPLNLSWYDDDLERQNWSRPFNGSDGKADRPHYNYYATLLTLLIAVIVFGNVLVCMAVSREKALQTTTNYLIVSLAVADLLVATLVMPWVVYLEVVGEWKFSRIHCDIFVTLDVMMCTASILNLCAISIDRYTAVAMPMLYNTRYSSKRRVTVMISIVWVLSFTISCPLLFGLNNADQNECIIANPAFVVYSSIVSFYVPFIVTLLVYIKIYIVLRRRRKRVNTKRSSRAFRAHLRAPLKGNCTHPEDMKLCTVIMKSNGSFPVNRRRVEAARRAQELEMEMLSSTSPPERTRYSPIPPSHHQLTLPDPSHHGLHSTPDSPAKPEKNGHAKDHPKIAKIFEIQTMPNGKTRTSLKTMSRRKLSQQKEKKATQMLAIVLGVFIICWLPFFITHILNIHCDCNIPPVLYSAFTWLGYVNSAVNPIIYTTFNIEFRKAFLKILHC
Sequence of KiSS-1 receptor (Homo sapiens) (Q969F8 whole entry, looked up): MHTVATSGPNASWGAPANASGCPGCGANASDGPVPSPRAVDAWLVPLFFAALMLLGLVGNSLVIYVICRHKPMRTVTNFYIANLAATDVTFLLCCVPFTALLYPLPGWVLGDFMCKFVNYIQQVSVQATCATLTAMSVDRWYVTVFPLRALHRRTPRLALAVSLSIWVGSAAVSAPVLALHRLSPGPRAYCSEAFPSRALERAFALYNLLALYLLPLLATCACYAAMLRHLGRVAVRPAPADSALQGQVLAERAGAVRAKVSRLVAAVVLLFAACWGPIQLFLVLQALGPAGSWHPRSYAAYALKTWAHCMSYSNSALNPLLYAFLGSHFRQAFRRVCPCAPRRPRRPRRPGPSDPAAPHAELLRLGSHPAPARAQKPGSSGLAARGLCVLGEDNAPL
Sequence of 5-hydroxytryptamine receptor 2A (Homo sapiens) (P28223 whole entry, looked up): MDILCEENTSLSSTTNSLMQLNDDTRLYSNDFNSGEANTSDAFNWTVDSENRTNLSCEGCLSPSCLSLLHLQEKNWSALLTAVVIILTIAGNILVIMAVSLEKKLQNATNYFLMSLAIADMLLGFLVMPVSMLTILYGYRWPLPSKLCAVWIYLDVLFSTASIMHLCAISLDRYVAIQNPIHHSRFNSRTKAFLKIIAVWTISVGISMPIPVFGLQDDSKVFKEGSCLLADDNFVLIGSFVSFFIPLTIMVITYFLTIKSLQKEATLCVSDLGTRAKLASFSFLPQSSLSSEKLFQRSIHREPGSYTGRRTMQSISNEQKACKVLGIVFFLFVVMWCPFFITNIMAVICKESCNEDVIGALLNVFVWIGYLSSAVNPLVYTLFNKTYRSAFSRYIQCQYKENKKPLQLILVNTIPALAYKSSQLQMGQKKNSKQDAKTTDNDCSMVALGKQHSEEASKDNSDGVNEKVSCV

Row | SMILES | Potency [1] | Potency [2] | outcome [3] | outcome [4] | Potency [5] | Potency [6] | Potency [7] | Potency [8] | Potency [9] | Potency [10] | Potency [11] | Potency [12] | Potency [13] | Potency [14] | Potency [15] | Potency [16] | Potency [17] | Potency [18] | Potency [19] | Potency [20]
1 | Cc1nnc(C(=O)NC(C)(C)c2nc(C(=O)NCc3ccc(F)cc3)c(O)c(=O)n2C)o1 | inactive | inactive | inactive | inactive | inactive | inactive | inactive | inactive | inactive | inactive | inactive | inactive | inactive | inactive | inactive | inactive | inactive | – | – | –
2 | CO[C@@H]1COCC[C@@H]1N[C@@H]1CC[C@@](C(=O)N2CCc3ncc(C(F)(F)F)cc3C2)(C(C)C)C1 | inactive | inactive | inactive | inactive | inactive | inactive | inactive | inactive | inactive | inactive | inactive | – | inactive | inactive | inactive | inactive | – | inactive | inactive | inactive
3 | C=CCOc1c(Br)cc(Br)cc1Br | inactive | inactive | inactive | inactive | inactive | inactive | inactive | inactive | inactive | inactive | – | inactive | inactive | inactive | inactive | – | inactive | inactive | inactive | inactive
4 | C=CCSCC1Nc2cc(Cl)c(S(N)(=O)=O)cc2S(=O)(=O)N1 (stereo unspecified) | inactive | inactive | inactive | inactive | inactive | inactive | inactive | inactive | inactive | inactive | inactive | inactive | inactive | inactive | inactive | – | inactive | – | inactive | –
5 | CN(C)CCc1c[nH]c2ccc(CS(=O)(=O)N3CCCC3)cc12 | inactive | inactive | inactive | inactive | inactive | inactive | inactive | inactive | inactive | inactive | 10.7 µM (active) | inactive | inactive | inactive | inactive | inactive | inactive | – | – | inactive
6 | CC(=O)CCc1ccc(O)cc1 | inactive | inactive | inactive | inactive | inactive | inactive | inactive | inactive | inactive | inactive | inactive | – | inactive | inactive | – | – | inactive | inactive | inactive | inactive
7 | c1cc2c3c(c1)ccc1cccc(c13)C2 | inactive | inactive | inactive | inactive | inactive | inactive | inactive | inactive | inactive | inactive | inactive | inactive | inactive | – | inactive | – | inactive | inactive | – | inactive
8 | C=C(C)C(=O)OCC(C)(C)COC(=O)C(=C)C | inactive | – | – | – | inactive | inactive | inactive | inactive | inactive | inactive | inactive | inactive | inactive | inactive | inactive | – | inactive | inactive | – | inactive
9 | O=C(c1ccc(O)cc1)c1ccc(O)cc1 | inactive | inactive | inactive | inactive | inactive | inactive | – | inactive | – | – | inactive | inactive | inactive | inactive | inactive | inactive | inactive | inactive | – | inactive
10 | Cc1ccsc1C(=CCCN1CCC[C@@H](C(=O)O)C1)c1sccc1C | inactive | inactive | inactive | inactive | inactive | inactive | inactive | inactive | – | 0.5 µM (active) | inactive | inactive | inactive | – | inactive | inactive | inactive | inactive | – | inactive
11 | Nc1ccc(S(=O)(=O)NC(=O)c2ccccc2)cc1 | inactive | inactive | inactive | inactive | inactive | inactive | inactive | inactive | inactive | inactive | – | – | – | inactive | inactive | – | inactive | – | inactive | inactive
12 | N#Cc1ccc(C/C(=N/NC(=O)Nc2ccc(OC(F)(F)F)cc2)c2cccc(C(F)(F)F)c2)cc1 | inactive | inactive | inactive | inactive | inactive | inactive | inactive | inactive | inactive | – | inactive | inactive | inactive | inactive | inactive | – | inactive | inactive | – | inactive
13 | CCn1cc(C(=O)O)c(=O)c2cc(F)c(N3CCNCC3)cc21 | inactive | inactive | inactive | inactive | inactive | inactive | inactive | inactive | inactive | inactive | – | – | – | inactive | inactive | inactive | inactive | – | inactive | inactive
14 | CCO[Si](CC)(OCC)OCC | inactive | inactive | inactive | inactive | inactive | inactive | inactive | inactive | – | inactive | inactive | inactive | inactive | inactive | inactive | inactive | – | inactive | inactive | inactive
